Records with an inconclusive call do not appear. The source made the active and inactive calls. Unless noted, calls follow the shape of the dose curve; as a rule, active = well fitted curve in the direction sought with a large enough effect; inconclusive = small, poorly fitted or top-dose-only effect, or another doubt; inactive = no such curve, though single readings can be large; an effect the other way counts as inactive or inconclusive.
Assays:
[1] = target: Cytochrome P450 1A2 (Homo sapiens) (UniProt P05177); experiment: p450-cyp1a2 (AID 410; calls by dose curve; also: potency is read from the fitted curve at half-maximal effect); details: recombinant CYP1A2, luciferin-ME demethylation, luminescence; series mostly up to 57 µM
Chain of Cytochrome P450 1A2 (Homo sapiens) (P05177 whole entry, looked up): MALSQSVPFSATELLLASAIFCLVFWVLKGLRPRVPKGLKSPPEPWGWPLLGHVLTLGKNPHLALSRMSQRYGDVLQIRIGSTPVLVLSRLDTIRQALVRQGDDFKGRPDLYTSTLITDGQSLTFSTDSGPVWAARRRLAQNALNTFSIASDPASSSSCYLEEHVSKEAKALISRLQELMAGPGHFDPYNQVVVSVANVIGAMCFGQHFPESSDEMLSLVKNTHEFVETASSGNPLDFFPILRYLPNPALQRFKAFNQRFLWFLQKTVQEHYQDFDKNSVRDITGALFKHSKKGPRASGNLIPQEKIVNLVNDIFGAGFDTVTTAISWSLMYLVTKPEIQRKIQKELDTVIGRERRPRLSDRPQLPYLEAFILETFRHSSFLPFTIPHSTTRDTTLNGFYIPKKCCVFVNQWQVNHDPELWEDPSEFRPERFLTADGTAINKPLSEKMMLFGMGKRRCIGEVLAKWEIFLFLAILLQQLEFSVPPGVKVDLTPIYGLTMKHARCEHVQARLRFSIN
How it was run: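 20nM CYP1A2 with 100uM Luciferin-ME (at Km) in 100mM KPO4; compound preincubated 10 min, NADPH regeneration added, 60 min at room temperature. Luciferin quantified by luminescence after detection reagent; normalized to 57 uM furafylline.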

[2] = NFAT Signaling Pathway (AID 444; active = well fitted curve in either direction with a large enough effect, not every such curve was filed as active;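 also: carbachol stimulus at about its EC50 of 1 µM final; % is scaled to controls: 0 for no effect and ±100 for the full control effect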); details: Jurkat NFAT-bla M1, carbachol, beta-lactamase ratio, 5 h; at 7.69 µM (top of the series) unless noted
How it was run: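 Read-out: CCF4 FRET ratio (460 nm/530 nm) after 1 h RT dye loading, used for %activity and AC50 from titration series. Cells: Jurkat NFAT-β-lactamase/M1 line, treated with compound plus 1 uM carbachol for 5 h, 37 °C.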

[3] = Stat Signaling Pathway (AID 446; active = well fitted curve in either direction with a large enough effect, not every such curve was filed as active;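 also: ME-180 cervical cancer cells given 40 pM IL-6 alongside compound; SIE-controlled beta-lactamase reporter measured as 460/530 nm FRET emission ratio; % is scaled to controls: 0 for no effect and ±100 for the full control effect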); details: ME-180 SIE beta-lactamase reporter, IL-6 stimulated, 5 h; at 7.69 µM (top of the series) unless noted
How it was run: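 ME-180 SIE-bla cells; overnight plating; cpd + IL-6 40 pM, 5 h, 37 C; LiveBLAzer 2.5 h RT; 460/530 nm emission ratio. Normalized to 300 pM IL-6 and 125 nM JAK inhibitor controls.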

[4] = target: Glucocorticoid receptor (Homo sapiens) (UniProt P04150); experiment: GR-GFP Redistribution (AID 450;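 active = compounds whose dose series gives a full or clear partial fitted curve of increased nuclear translocation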; also: potency is read from the fitted curve at half-maximal effect); details: U2OS GR-GFP nuclear translocation, laser cytometry, 2 h
[5] = target: Glucocorticoid receptor (Homo sapiens) (UniProt P04150); experiment: GR-EFC Redistribution (AID 451; calls by dose curve; also: potency is read from the fitted curve at half-maximal effect); details: CHO-K1 GR-EFC translocation, beta-gal luminescence, 2 h
How it was run: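 Translocation of GR-ED fusion to nuclear EA restores b-gal, read by luminescence after 1 h room-temperature detection. Engineered CHO-K1 biosensor cells, 1,000/well, exposed 2 h at 37 C to titrations up to 46 uM final.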

[6] = target: Mitogen-activated protein kinase 10 (Mus musculus) (UniProt Q61831); experiment: JNK3 AlphaScreen Assay (AID 530; active = well fitted curve in either direction with a large enough effect, not every such curve was filed as active;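 also: kinase came from lysate of stimulated human HepG2 cells; signal reports phosphorylation of biotinylated GST-cJun 1-79 at Ser73 with 10 µM ATP; % is scaled to controls: 0 for no effect and ±100 for the full control effect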); details: JNK3 lysate, c-Jun phosphorylation; series mostly up to 57.1 µM
How it was run: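 Compound titrations were preincubated 15 minutes at room temperature with substrate, antibody and pre-activated JNK3-containing HepG2 lysate. Reactions were started with 10 uM ATP and stopped with EDTA-containing bead buffer for AlphaScreen detection.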

[7] = target: 3',5'-cyclic-AMP phosphodiesterase 4B (Homo sapiens) (UniProt Q07343); experiment: qHTS Assay for Inhibitors of PDE-IV (AID 607; active = well fitted activation curve with a large enough effect in the main read-out, with a control signal flat, not every such curve was filed as active; also: % of control where 0% means no effect); details: HEK293 ACTOne CNG channel cells, membrane potential fluorescence; series mostly up to 22.9 µM
Chain of 3',5'-cyclic-AMP phosphodiesterase 4B (Homo sapiens) (Q07343 whole entry, looked up): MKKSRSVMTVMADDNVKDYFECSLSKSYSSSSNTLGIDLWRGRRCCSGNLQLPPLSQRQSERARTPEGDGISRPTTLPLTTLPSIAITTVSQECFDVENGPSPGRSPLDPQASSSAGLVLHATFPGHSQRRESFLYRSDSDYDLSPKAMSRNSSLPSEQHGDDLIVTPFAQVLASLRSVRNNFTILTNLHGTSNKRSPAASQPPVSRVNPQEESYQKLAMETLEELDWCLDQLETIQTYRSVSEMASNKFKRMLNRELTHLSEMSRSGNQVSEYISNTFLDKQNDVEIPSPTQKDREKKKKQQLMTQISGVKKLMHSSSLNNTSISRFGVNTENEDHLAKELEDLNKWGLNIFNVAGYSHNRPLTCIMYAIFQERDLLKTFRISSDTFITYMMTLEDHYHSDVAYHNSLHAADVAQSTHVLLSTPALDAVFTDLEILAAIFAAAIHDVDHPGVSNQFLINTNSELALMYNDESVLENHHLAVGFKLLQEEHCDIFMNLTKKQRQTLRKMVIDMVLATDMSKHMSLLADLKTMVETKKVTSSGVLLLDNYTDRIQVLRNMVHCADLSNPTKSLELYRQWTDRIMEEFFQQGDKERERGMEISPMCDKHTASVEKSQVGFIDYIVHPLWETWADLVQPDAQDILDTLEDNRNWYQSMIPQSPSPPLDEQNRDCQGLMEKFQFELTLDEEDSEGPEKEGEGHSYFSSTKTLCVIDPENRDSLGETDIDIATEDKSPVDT
How it was run: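 ACTOne HEK293 cells carry a modified cAMP-gated CNG channel and express endogenous PDE4; plated 1000 cells/well, compounds up to 22.9 uM final. Membrane-potential dye fluorescence (ex 535/em 590) was read; parental cells received 10 uM forskolin + 100 uM RO 20-1724.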

[8] = target: Cytochrome P450 3A4 (Homo sapiens) (UniProt P08684); experiment: qHTS Assay for Activators of Cytochrome P450 3A4 (AID 885); details: recombinant CYP3A4, Luciferin-PPXE luminescence, 60 min; series mostly up to 57.1 µM; also: nearly all actives have a fitted effect of over 65% in size
Chain of Cytochrome P450 3A4 (Homo sapiens) (P08684 whole entry, looked up): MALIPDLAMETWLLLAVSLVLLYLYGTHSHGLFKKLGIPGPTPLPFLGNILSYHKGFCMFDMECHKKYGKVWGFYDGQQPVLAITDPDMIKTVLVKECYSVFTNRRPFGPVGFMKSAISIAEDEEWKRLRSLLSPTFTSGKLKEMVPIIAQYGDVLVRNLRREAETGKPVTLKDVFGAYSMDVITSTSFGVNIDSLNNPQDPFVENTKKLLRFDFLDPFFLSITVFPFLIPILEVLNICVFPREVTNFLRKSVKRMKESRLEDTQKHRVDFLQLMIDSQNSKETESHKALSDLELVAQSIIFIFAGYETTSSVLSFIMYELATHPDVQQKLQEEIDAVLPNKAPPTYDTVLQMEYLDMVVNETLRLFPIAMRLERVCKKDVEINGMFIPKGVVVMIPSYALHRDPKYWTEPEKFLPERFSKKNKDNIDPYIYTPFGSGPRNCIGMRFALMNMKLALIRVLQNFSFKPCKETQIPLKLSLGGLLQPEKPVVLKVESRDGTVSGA
How it was run: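 20nM CYP3A4 + 25uM Luciferin-PPXE (=KM), 200mM KPO4; cpd 10 min RT; NADPH regen, 60 min RT; stop w/ detection buffer, 20 min; luminescence. Normalized to 57 uM ketoconazole.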

[9] = qHTS Assay for Lipid Storage Modulators (AID 1519; calls by dose curve); details: Drosophila S3 cells, BODIPY lipid droplet/cell ratio, laser cytometry, cells loaded with oleic acid; for activity change, negative = inhibition: at 57.5 µM (top of the series)
How it was run: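 Cells seeded at 5,000 per well were treated with compounds over a concentration series and loaded with oleic acid (400 uM, as added). Lipid droplet fluorescence (488 nm excitation, 500-530 nm channel) was read by laser-scanning cytometry and normalized to 20 uM Triacsin C.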

[10] = Primary qHTS for small molecule stabilizers of the endoplasmic reticulum resident proteome: Secreted ER Calcium Modulated Protein (SERCaMP) assay (AID 1508630); details: SH-SY5Y GLuc-SERCaMP (Gaussia luciferase released on ER calcium loss) secretion, thapsigargin, luminescence; series mostly up to 38.4 µM; also: % is scaled to controls: 0 for no effect and ±100 for the full control effect
How it was run: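 GLuc-SERCaMP-expressing SH-SY5Y cells, pretreated 16 h with compound, are challenged with thapsigargin to empty ER calcium stores; after 4 h, coelenterazine is added directly to the medium and luminescence is imaged.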

[11] = target: Lysosomal acid glucosylceramidase (Homo sapiens) (UniProt P04062); experiment: Glucocerebrosidase-p2 (AID 348; in the data active = potency below about 10 µM; also: potency is read from the fitted curve at half-maximal effect); details: purified GBA, blue fluorogenic substrate, 40 min
Chain of Lysosomal acid glucosylceramidase (Homo sapiens) (P04062 whole entry, looked up): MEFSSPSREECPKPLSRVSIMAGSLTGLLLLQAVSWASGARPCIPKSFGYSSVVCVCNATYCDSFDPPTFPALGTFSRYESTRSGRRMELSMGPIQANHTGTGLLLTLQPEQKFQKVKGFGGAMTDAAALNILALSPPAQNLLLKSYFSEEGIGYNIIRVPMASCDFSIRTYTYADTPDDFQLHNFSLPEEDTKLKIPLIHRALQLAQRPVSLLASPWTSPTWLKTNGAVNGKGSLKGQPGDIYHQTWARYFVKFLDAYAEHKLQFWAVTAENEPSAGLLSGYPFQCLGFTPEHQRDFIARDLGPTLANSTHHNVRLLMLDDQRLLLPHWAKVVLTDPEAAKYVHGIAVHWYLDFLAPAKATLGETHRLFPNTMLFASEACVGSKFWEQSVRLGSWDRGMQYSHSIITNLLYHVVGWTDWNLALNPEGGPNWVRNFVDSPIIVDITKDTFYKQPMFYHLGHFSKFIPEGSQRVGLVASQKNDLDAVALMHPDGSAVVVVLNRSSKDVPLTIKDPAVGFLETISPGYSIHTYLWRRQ
How it was run: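 Compounds titrated from 0.6 nM upwards against 0.2 nM enzyme in pH 5.9 citric acid/KH2PO4, taurocholate, tween-20; blue fluorogenic substrate 80 uM, 40 min room temperature, stopped and read Ex 365/Em 440 for AC50.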

[12] = AP1 Signaling Pathway (AID 357; active = well fitted curve in either direction with a large enough effect, not every such curve was filed as active; also: % is scaled to controls: 0 for no effect and ±100 for the full control effect); details: ME-180 (cervical carcinoma) AP-1-bla reporter, EGF-induced, beta-lactamase ratio, 5 h; at 7.69 µM (top of the series) unless noted
How it was run: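 In this screen, ME-180 cells in Opti-MEM with 0.5% dialyzed FBS received EC50 EGF and compound titrations for 5 h. AP-1 reporter beta-lactamase was detected via CCF4 ratio, giving AC50 for positive and negative modulators.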

[13] = target: Dual specificity protein kinase CLK4 (Homo sapiens) (UniProt Q9HAZ1); experiment: qHTS Assay for Inhibitors of CDC-like Kinase 4 (ADP-FP Assay) (AID 1795); details: Transcreener ADP fluorescence polarization; series mostly up to 50 µM;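 also: recombinant human CLK4 phosphorylating RS repeat peptide at 1 µM ATP; % is scaled to controls: 0 for no effect and ±100 for the full control effect; nearly all actives have a fitted effect of over 60% in size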
Chain of Dual specificity protein kinase CLK4 (Homo sapiens) (Q9HAZ1 whole entry, looked up): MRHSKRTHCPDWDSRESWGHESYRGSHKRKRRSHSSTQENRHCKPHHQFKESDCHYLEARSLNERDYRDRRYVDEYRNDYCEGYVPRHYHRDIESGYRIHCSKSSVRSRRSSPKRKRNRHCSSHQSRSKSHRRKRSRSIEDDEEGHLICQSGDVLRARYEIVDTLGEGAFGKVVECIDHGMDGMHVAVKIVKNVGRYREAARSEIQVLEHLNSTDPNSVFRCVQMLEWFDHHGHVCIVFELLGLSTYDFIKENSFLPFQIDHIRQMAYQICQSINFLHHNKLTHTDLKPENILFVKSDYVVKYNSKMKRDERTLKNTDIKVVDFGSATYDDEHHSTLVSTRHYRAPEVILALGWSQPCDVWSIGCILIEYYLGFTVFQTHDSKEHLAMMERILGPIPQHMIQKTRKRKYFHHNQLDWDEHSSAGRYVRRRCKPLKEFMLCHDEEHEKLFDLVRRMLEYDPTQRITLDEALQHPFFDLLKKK
How it was run: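 Clk4 6.25 nM; RS peptide 100 uM; ATP 1 uM; 25 mM Tris pH 7.5, 10 mM MgCl2; 1 h reaction. ADP detected via antibody/orange tracer FP displacement; TG003 positive control.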

[14] = target: Ubiquitin carboxyl-terminal hydrolase 1 (Homo sapiens) (UniProt O94782); experiment: Inhibitors of USP1/UAF1: Pilot qHTS (AID 504865); details: purified USP1/UAF1, Ub-rhodamine cleavage fluorescence; series mostly up to 54.9 µM;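 also: rhodamine fluorescence freed from ubiquitin-rhodamine substrate followed over time; top concentration of the series differs between compounds; % is scaled to controls: 0 for no effect and ±100 for the full control effect; nearly all actives have a fitted effect of over 35% in size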
Chain of Ubiquitin carboxyl-terminal hydrolase 1 (Homo sapiens) (O94782 whole entry, looked up): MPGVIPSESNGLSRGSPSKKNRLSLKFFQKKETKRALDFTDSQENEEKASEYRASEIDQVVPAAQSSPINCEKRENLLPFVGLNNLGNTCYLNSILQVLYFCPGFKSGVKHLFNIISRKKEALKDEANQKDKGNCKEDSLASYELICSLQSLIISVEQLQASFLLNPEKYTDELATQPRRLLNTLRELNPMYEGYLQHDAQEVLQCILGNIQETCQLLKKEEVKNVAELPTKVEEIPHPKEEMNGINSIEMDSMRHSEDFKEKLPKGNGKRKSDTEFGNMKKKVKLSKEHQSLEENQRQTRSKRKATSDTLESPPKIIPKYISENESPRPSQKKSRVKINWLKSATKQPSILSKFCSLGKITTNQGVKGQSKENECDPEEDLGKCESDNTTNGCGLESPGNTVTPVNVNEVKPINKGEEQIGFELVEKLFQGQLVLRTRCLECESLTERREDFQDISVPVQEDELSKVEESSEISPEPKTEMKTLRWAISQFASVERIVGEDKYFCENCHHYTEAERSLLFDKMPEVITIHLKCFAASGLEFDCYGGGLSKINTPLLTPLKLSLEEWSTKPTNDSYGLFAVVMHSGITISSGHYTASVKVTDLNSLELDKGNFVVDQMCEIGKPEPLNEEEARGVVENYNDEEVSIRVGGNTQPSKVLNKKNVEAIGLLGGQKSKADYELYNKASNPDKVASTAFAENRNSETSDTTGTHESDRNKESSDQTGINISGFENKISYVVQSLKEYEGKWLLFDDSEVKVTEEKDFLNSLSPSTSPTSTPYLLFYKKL
How it was run: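 In 50mM HEPES pH 7.8 containing 0.5mM EDTA, 1mM TCEP, 0.1 mg/ml BSA and 0.01% Tween-20, 1nM USP1/UAF1 is exposed to compound for 15 min, then Ub-Rho (150nM final) is added and fluorescence is read over time.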

[15] = target: Rap guanine nucleotide exchange factor 3 (Homo sapiens) (UniProt O95398); experiment: Confirmatory qHTS for antagonist of cAMP-regulated guanine nucleotide exchange factor 3 (EPAC1) (AID 1645880); details: EPAC1 Rap1B-BODIPY-GDP exchange, fluorescence; series mostly up to 115 µM;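 also: plate controls were DMSO only for no effect and full effect of the ATA control for full effect; nearly all actives have a fitted effect of over 55% in size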
Chain of Rap guanine nucleotide exchange factor 3 (Homo sapiens) (O95398 whole entry, looked up): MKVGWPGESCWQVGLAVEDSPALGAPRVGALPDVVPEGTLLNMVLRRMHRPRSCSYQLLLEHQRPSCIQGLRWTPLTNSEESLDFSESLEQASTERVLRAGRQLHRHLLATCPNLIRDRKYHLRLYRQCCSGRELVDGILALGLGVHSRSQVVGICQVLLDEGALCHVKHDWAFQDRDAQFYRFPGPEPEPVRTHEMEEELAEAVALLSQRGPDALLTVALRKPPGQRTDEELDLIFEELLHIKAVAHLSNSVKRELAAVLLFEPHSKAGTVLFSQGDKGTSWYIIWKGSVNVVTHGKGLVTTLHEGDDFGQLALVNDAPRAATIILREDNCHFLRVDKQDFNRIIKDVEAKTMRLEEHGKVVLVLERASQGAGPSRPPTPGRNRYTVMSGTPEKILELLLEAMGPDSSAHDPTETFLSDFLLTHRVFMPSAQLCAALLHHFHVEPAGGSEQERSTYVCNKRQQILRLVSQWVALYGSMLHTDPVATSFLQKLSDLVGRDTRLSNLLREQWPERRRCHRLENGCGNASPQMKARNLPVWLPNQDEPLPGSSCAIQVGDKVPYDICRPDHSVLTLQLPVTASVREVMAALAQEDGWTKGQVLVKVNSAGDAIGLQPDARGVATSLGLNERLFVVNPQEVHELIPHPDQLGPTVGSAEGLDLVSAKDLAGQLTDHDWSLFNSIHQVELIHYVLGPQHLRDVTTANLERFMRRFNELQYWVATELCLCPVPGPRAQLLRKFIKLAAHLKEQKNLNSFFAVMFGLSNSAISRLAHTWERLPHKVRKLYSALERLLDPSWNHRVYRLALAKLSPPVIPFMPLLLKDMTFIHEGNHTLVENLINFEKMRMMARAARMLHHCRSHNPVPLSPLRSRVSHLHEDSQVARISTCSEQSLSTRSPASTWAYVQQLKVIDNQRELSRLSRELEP
How it was run: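 Nucleotide exchange uses 100 nM EPAC1, 250 nM RAP1B-BODIPY-GDP and 50 uM GDP, with compounds in a concentration-titration series. After 5 min at room temperature, fluorescence (480 nm ex/540 nm em) is read every 5 min for 30 min. Data are normalized to control ATA and DMSO.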

[16] = target: Rap guanine nucleotide exchange factor 3 (Homo sapiens) (UniProt O95398); experiment: Confirmatory qHTS for agonist of cAMP-regulated guanine nucleotide exchange factor 3 (EPAC1) (AID 1645881); details: EPAC1 Rap1B BODIPY-GDP exchange fluorescence; series mostly up to 154 µM;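 also: EPAC1 catalysed release of BODIPY-GDP from Rap1B seen as fluorescence loss; 100% = effect of cAMP agonist control; nearly all actives have a fitted effect of over 75% in size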
[17] = target: Rap guanine nucleotide exchange factor 4 (Homo sapiens) (UniProt Q8WZA2); experiment: Confirmatory qHTS for agonist of cAMP-regulated guanine nucleotide exchange factor 4 (EPAC2) (AID 1645884); details: EPAC2 GEF activity, Rap1B-BODIPY-GDP fluorescence; series mostly up to 154 µM;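 also: nucleotide exchange releases bodipy-GDP from Rap1 and this lowers its fluorescence; nearly all actives have a fitted effect of over 65% in size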; also: potency is read from the fitted curve at half-maximal effect
[18] = target: Rap guanine nucleotide exchange factor 4 (Homo sapiens) (UniProt Q8WZA2); experiment: Confirmatory qHTS for antagonist of cAMP-regulated guanine nucleotide exchange factor 4 (EPAC2) (AID 1645885); details: EPAC2 Rap1B-BODIPY-GDP exchange fluorescence, biochemical; series mostly up to 114 µM; also: % is scaled to controls: 0 for no effect and ±100 for the full control effect; nearly all actives have a fitted effect of over 25% in size
[19] = target: Dual specificity protein kinase CLK4 (Homo sapiens) (UniProt Q9HAZ1); experiment: qHTS Assay for Inhibitors of CDC-like Kinase 4 (Kinase-Glo Assay) (AID 1770); details: recombinant Clk4, Kinase-Glo ATP depletion luminescence; series mostly up to 66.7 µM; also: potency is read from the fitted curve at half-maximal effect; nearly all actives have a fitted effect of over 65% in size
How it was run: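 Substrate mix (RS peptide 100 uM, ATP 1 uM) dispensed, compound pinned in, then Clk4 added to 25 nM final. Incubated 4.5 h at RT; Kinase-Glo reagent added, luminescence read after 5 min.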

[20] = target: Dual specificity protein kinase CLK4 (Homo sapiens) (UniProt Q9HAZ1); experiment: qHTS Assay for Inhibitors of CDC-like Kinase 4 (ADP-Glo Assay) (AID 1771); details: recombinant CLK4, ADP-Glo luminescence; series mostly up to 80 µM; also: potency is read from the fitted curve at half-maximal effect; nearly all actives have a fitted effect of over 70% in size
How it was run: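 25 nM Clk4 with 100 uM RS repeat peptide and 1 uM ATP (final) in buffer with 2 mM MgCl2, 0.5 mM EGTA, 2.5 mM DTT, 0.01% Triton X-100; 1 h at room temperature; ADP-Glo luminescence for ADP formed.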

[21] = measured here: cell count channel max response
[22] = measured here: lipid channel max response

COc1ccc(Oc2ncc3nc(-c4ccc(F)cc4)c(=O)n(C)c3n2)cc1
18%: max response [9, 21]
24.3%: max response [9, 22]
inactive: activity change, negative = inhibition [2] -22.3% | activity, negative = inhibition [3] 12.3% | Potency [4] > 9.22 µM | Potency [5] > 46 µM | Potency [6] | Potency [7] | Potency [8] | activity change, negative = inhibition [9] 4.46% | outcome [10]
active: Potency [1] 2 µM

COc1ccc(Oc2ncc3nc(-c4cc(F)cc(F)c4)c(=O)n(C[C@H]4CCCO4)c3n2)cc1
inactive: Potency [11] > 11.4 µM | activity change, negative = inhibition [12] -5.29% | activity change, negative = inhibition [2] -11.6% | activity, negative = inhibition [3] -0.431% | Potency [4] > 9.22 µM | Potency [5] > 46 µM | Potency [6] | Potency [7] | Potency [13] | Potency [14] | outcome [10] | Potency [15] | Potency [16] | Potency [17] | Potency [18]

COCCNc1nc(-c2ccccc2C)nc2ccccc12
active: Potency [1] 1.26 µM
3.47%: max response [9, 21]
inactive: activity change, negative = inhibition [2] -2.48% | activity, negative = inhibition [3] 5.05% | Potency [4] > 46 µM | Potency [5] > 46 µM | Potency [6] | Potency [7] | Potency [8] | activity change, negative = inhibition [9] 7.59% | outcome [10]
22.3%: max response [9, 22]

COc1ccc2[nH]cc(CCNc3nc(-c4cccc(C#N)c4)nc4ccccc34)c2c1
inactive: Potency [4] > 46 µM | Potency [5] > 46 µM | Potency [6] | Potency [7] | Potency [13] | Potency [14] | outcome [10] | Potency [15] | Potency [16] | Potency [17] | Potency [18]
active: Potency [19] 22.4 µM | Potency [20] 28.2 µM

CN(C)c1ncc2nc(-c3cc(F)cc(F)c3)c(=O)n(Cc3cccs3)c2n1
active: Potency [1] 1.58 µM | activity change, negative = inhibition [2] 110% [activator] | activity, negative = inhibition [3] 190% [activator]
inactive: Potency [11] > 11.4 µM | Potency [4] > 9.22 µM | Potency [5] > 46 µM | Potency [7] | Potency [8] | outcome [10] | Potency [15] | Potency [16] | Potency [17] | Potency [18]

COc1ccc(CNc2ccnc(-c3cccc(C#N)c3)n2)c(OC)c1
active: Potency [1] 2.51 µM | Potency [19] 15.8 µM | Potency [20] 10 µM
inactive: Potency [4] > 46 µM | Potency [5] > 46 µM | Potency [6] | Potency [8] | Potency [14] | outcome [10] | Potency [16] | Potency [17]

CN(C)c1ncc2nc(-c3cccs3)c(=O)n(C3CC3)c2n1
active: Potency [17] 19.9 µM
inactive: Potency [11] > 11.4 µM | activity change, negative = inhibition [12] 6.37% | activity change, negative = inhibition [2] 19.8% | Potency [4] > 9.22 µM | Potency [5] > 46 µM | outcome [10] | Potency [15] | Potency [18]
